Source: PubChem BioAssay (NCATS)
Results filed as inconclusive are left out. Active and inactive are the calls of the source. Calls come from the whole dose curve; as a rule, active = well fitted curve in the direction sought with a large enough effect; inconclusive = small, poorly fitted or top-dose-only effect, or another doubt; inactive = no such curve, though single readings can be large; an effect the other way counts as inactive or inconclusive.

Experiments:
[1] = qHTS of pediatric cancer cell lines to identify multiple opportunities for drug repurposing: Primary screen for TC32 cells (AID 1347089); note: nearly all actives have a fitted effect of over 60% in size
Procedure, shortened: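 A viability screen of TC32 cells was run over 48 h, with primary MIPE doses spanning 0.78 nM–46 µM and NPC doses 0.59 nM–46 µM. ATP luminescence (CellTiter-Glo) served as the read-out.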

[2] = qHTS of pediatric cancer cell lines to identify multiple opportunities for drug repurposing: Primary screen for DAOY cells (AID 1347090); note: nearly all actives have a fitted effect of over 55% in size
Procedure, shortened: (§1)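 Eight- or eleven-point concentration series, 48 h treatment at 37 degrees C in growth media; readout CellTiter-Glo luminescence. Potency and efficacy were taken from the concentration-response curves.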

[3] = qHTS of pediatric cancer cell lines to identify multiple opportunities for drug repurposing: Primary screen for SJ-GBM2 cells (AID 1347091)
Procedure, shortened: as §1

[4] = qHTS of pediatric cancer cell lines to identify multiple opportunities for drug repurposing: Primary screen for SK-N-MC cells (AID 1347093)
Procedure, shortened: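 Metabolically active cells were quantified by ATP-dependent luminescence (CellTiter-Glo, 15 min at room temperature) following 48 h treatment. Cells had been plated at 500-1,000 per well and settled for 5 h beforehand.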

[5] = qHTS of pediatric cancer cell lines to identify multiple opportunities for drug repurposing: Primary screen for BT-37 cells (AID 1347094)
Procedure, shortened: (§2)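 Phenotypic viability qHTS, 48 h compound exposure, CellTiter-Glo luminescence read-out; multi-concentration dosing so that potency and efficacy derive directly from the primary screen's curves.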

[6] = qHTS of pediatric cancer cell lines to identify multiple opportunities for drug repurposing: Primary screen for NB-EBc1 cells (AID 1347095)
Procedure, shortened: as §2

[7] = qHTS of pediatric cancer cell lines to identify multiple opportunities for drug repurposing: Primary screen for Saos-2 cells (AID 1347097); note: nearly all actives have a fitted effect of over 40% in size
Procedure, shortened: as §2

[8] = qHTS of pediatric cancer cell lines to identify multiple opportunities for drug repurposing: Primary screen for SK-N-SH cells (AID 1347098); note: nearly all actives have a fitted effect of over 65% in size
Procedure, shortened: (§3)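 Cells (500-1,000/well) rested 5 h, then received compounds for 48 h; metabolically active cells were measured by CellTiter-Glo luminescence. Final concentrations spanned up to 46 µM (MIPE, 11-point) or 0.59 nM-46 µM (NPC, 8-point) in primary screens, 11-point in follow-ups.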

[9] = qHTS of pediatric cancer cell lines to identify multiple opportunities for drug repurposing: Primary screen for NB1643 cells (AID 1347099); note: nearly all actives have a fitted effect of over 50% in size
Procedure, shortened: as §2

[10] = qHTS of pediatric cancer cell lines to identify multiple opportunities for drug repurposing: Primary screen for LAN-5 cells (AID 1347100)
Procedure, shortened: (§4)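 Cells (500-1,000/well) in growth media were settled 5 h at 37 degrees C, then given compounds for 48 h. Viability was read as CellTiter-Glo luminescence. Primary runs used MIPE at 11 points (0.78 nM-46 µM) and NPC at 8 points (0.59 nM-46 µM); follow-ups used 11 points.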

[11] = qHTS of pediatric cancer cell lines to identify multiple opportunities for drug repurposing: Primary screen for Rh18 cells (AID 1347102); note: nearly all actives have a fitted effect of over 65% in size
Procedure, shortened: as §4

[12] = qHTS of pediatric cancer cell lines to identify multiple opportunities for drug repurposing: Primary screen for OHS-50 cells (AID 1347103); note: nearly all actives have a fitted effect of over 40% in size
Procedure, shortened: as §3

[13] = qHTS of pediatric cancer cell lines to identify multiple opportunities for drug repurposing: Primary screen for RD cells (AID 1347104); note: nearly all actives have a fitted effect of over 55% in size
Procedure, shortened: as §2

[14] = qHTS of pediatric cancer cell lines to identify multiple opportunities for drug repurposing: Primary screen for MG 63 (6-TG R) cells (AID 1347105); note: nearly all actives have a fitted effect of over 50% in size
Procedure, shortened: as §2

[15] = qHTS of pediatric cancer cell lines to identify multiple opportunities for drug repurposing: Primary screen for BT-12 cells (AID 1347101); note: nearly all actives have a fitted effect of over 25% in size
Procedure, shortened: as §3

[16] = qHTS of pediatric cancer cell lines to identify multiple opportunities for drug repurposing: Primary screen for U-2 OS cells (AID 1347096); note: nearly all actives have a fitted effect of over 50% in size
Procedure, shortened: as §4

[17] = qHTS of pediatric cancer cell lines to identify multiple opportunities for drug repurposing: Primary screen for control Hh wild type fibroblast cells (AID 1347106); note: nearly all actives have a fitted effect of over 55% in size
Procedure, shortened: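 Viability after 48 h compound treatment at 37C, 500-1,000 cells/well, read as ATP luminescence with CellTiter-Glo. Primary screens used 11-point (MIPE, 0.78 nM-46 µM) or 8-point (NPC, 0.59 nM-46 µM) final concentrations; follow-up screens used 11-point dilutions.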

[18] = qHTS of pediatric cancer cell lines to identify multiple opportunities for drug repurposing: Primary screen for A673 cells (AID 1347092); note: nearly all actives have a fitted effect of over 45% in size
Procedure, shortened: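 Titration-based qHTS on A673 cells: MIPE compounds spanned 11 points (0.78 nM to 46 µM final), NPC compounds 8 points (0.59 nM to 46 µM final). Viability after 48 h was measured by ATP luminescence.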

Measured: Potency
Potency is the fitted concentration of half-maximal effect.

COc1ccc(-n2nc(C(N)=O)c3c2C(=O)N(c2ccc(N4CCCCC4=O)cc2)CC3)cc1
active: [5] 12.2 µM
inactive: [1] | [2] | [3] | [4] | [6] | [7] | [8] | [9] | [10] | [11] | [12] | [13] | [14]

CCOc1cc2ncc(C#N)c(Nc3ccc(F)c(Cl)c3)c2cc1NC(=O)C=CCN(C)C
active: [1] 18.6 µM | [2] 0.118 µM | [3] 0.935 µM | [4] 0.0469 µM | [6] 9.35 µM | [7] 2.96 µM | [8] 0.341 µM | [9] 1.05 µM | [10] 4.18 µM | [15] 7.69 µM | [11] 10.5 µM | [12] 0.137 µM | [13] 0.526 µM

CC(=O)OCCN1C(=O)c2c(C)nc3ccc(S(=O)(=O)N4CCOCC4)cc3c2C1=O
inactive: [1] | [2] | [3] | [6] | [16] | [7] | [8] | [11] | [14] | [17]
active: [4] 20.9 µM | [5] 5.44 µM | [15] 10.9 µM | [12] 24.3 µM

O=C(O)[C@H](Cc1c[nH]c2ccccc12)N1C(=O)c2ccccc2C1=O
active: [4] 48.1 µM
inactive: [1] | [2] | [3] | [5] | [6] | [16] | [7] | [10] | [15] | [13] | [14]

Cc1ccc(C(=O)Nc2cccc(C(F)(F)F)c2)cc1-c1ccc2nc(NCCN3CCOCC3)ncc2c1
active: [1] 18.6 µM | [2] 14.8 µM | [3] 6.62 µM | [4] 4.69 µM | [5] 6.11 µM | [6] 3.72 µM | [7] 5.9 µM | [8] 9.61 µM | [9] 5.26 µM | [10] 14.8 µM | [15] 7.69 µM | [11] 7.43 µM | [12] 3.85 µM | [13] 5.9 µM | [14] 14.8 µM
inactive: [16]

Cc1[nH]nc2ccc(-c3cncc(OC[C@@H](N)Cc4ccccc4)c3)cc12
active: [1] 4.66 µM | [2] 2.96 µM | [18] 0.235 µM | [4] 0.526 µM | [5] 1.22 µM | [6] 0.469 µM | [7] 2.96 µM | [8] 1.52 µM | [9] 0.935 µM | [10] 0.372 µM | [15] 1.72 µM | [13] 3.32 µM | [14] 2.96 µM

Nc1ccccc1NC(=O)c1ccc(CNc2nccc(-c3cccnc3)n2)cc1
active: [1] 6.58 µM | [2] 7.43 µM | [3] 2.35 µM | [4] 0.187 µM | [5] 3.06 µM | [6] 0.743 µM | [16] 4.69 µM | [7] 2.35 µM | [8] 2.41 µM | [9] 0.296 µM | [10] 0.743 µM | [15] 4.85 µM | [12] 0.968 µM | [13] 2.96 µM | [14] 3.72 µM | [17] 14.8 µM

Cn1c(CNc2ccc(C(=N)N)cc2)nc2cc(C(=O)N(CCC(=O)O)c3ccccn3)ccc21
inactive: [1] | [2] | [3] | [5] | [6] | [16] | [7] | [10] | [15] | [11] | [12] | [13] | [14] | [17]

Nc1cc(C(F)(F)F)c(-c2cc(N3CCOCC3)nc(N3CCOCC3)n2)cn1
active: [1] 2.62 µM | [2] 0.372 µM | [18] 0.235 µM | [4] 0.0296 µM | [5] 1.53 µM | [6] 0.166 µM | [7] 1.48 µM | [8] 0.482 µM | [9] 0.296 µM | [10] 0.469 µM | [15] 1.22 µM | [11] 0.59 µM | [12] 0.153 µM | [14] 0.187 µM

COC(=O)c1ccc2c(C(=Nc3ccc(N(C)C(=O)CN4CCN(C)CC4)cc3)c3ccccc3)c(O)[nH]c2c1
active: [1] 10.4 µM | [2] 0.59 µM | [3] 16.6 µM | [18] 0.296 µM | [5] 3.85 µM | [6] 2.09 µM | [7] 9.35 µM | [8] 6.07 µM | [9] 2.35 µM | [10] 2.35 µM | [12] 5.44 µM

CNC(=O)c1cc(Oc2ccc(NC(=O)Nc3cc(C(C)(C)C)nn3-c3ccc4ncccc4c3)c(F)c2)ccn1
inactive: [1]
active: [2] 18.7 µM | [3] 1.32 µM | [18] 5.9 µM | [6] 2.35 µM | [7] 16.6 µM | [8] 19.2 µM | [9] 4.69 µM | [15] 24.3 µM | [11] 20.9 µM | [12] 27.3 µM

Cc1cc(Nc2cc(N3CCN(C)CC3)nc(C=Cc3ccccc3)n2)n[nH]1
active: [1] 6.02 µM | [2] 42.9 µM | [3] 13.6 µM | [4] 1.52 µM | [5] 44.4 µM | [6] 4.29 µM | [7] 3.03 µM | [8] 3.5 µM | [9] 34 µM | [10] 0.679 µM | [15] 7.89 µM | [11] 3.82 µM | [12] 2.22 µM | [13] 21.5 µM | [14] 21.5 µM | [17] 38.2 µM
